# Experimental data reported in PubChem BioAssay AID686979 (National Center for Advancing Translational Sciences (NCATS), 2013).
# About 50,000 (12%) of roughly 420,000 compounds were called active. Not shown: some 26% with an inconclusive outcome. Many of the other results were omitted from the sample, so actives are more common in it than they were. A number with no mark means an inactive call. Calls come from the whole dose curve; as a rule, active = well fitted inhibition curve with a large enough effect; inconclusive = small, poorly fitted or top-dose-only effect; inactive = flat fitted curve, though single readings scatter.
# Assay: qHTS for Inhibitors of human tyrosyl-DNA phosphodiesterase 1 (TDP1): qHTS in cells in presence of CPT; note: nearly all actives have a fitted effect of over 55% in size
# Conditions: chicken DT40 Tdp1-/-;hTDP1 cells + 20 nM CPT, ATP luminescence, 48 h; series mostly up to 46.2 µM; activity change, negative = growth inhibition: at the top concentration
# Outline: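 Chicken DT40 Tdp1-/- cells complemented with human TDP1, 400 cells/well, exposed to compounds plus 20 nM camptothecin for at least 48 h at 37 C; viability read as ATP content by CellTiter-Glo luminescence.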
# % is set by controls: 0 for no effect and ±100 for the full control effect; potency is the fitted concentration of half-maximal effect.
Compound,"activity change, negative = growth inhibition [%]",Potency
O=C(NC1CCCCC1)c1cc([N+](=O)[O-])ccc1N1CCOCC1,-4.33,
O=C(CNC(=O)COc1ccccc1)NCCc1ccccn1,25.9,
Cc1ccc2nc(COc3ccc(NC(=O)COc4ccccc4F)cc3)cc(=O)n2c1,-21.2,
O=C(O)c1cccc(NC(=S)N/N=C/c2c[nH]c3ccccc23)c1,10.2,
CC(C)c1c(C(=O)N/N=C/c2ccc(-c3ccccc3)cc2)nnn1-c1nonc1N,4.68,
O=C1CCC(CCC(=O)N2CCCC(C(=O)c3ccc(Cl)cc3)C2)=NN1 (stereo not given),-1.89,
CCOC(=O)c1c(C)[nH]c2c1-c1ccccc1C(=O)C2=O,,0.517 µM (active)
COc1ccc(CN2C(=O)C(C)S/C2=N/N=C/c2ccco2)cc1 (stereo not given),-9.51,
COc1ccc(S(=O)(=O)NC(CC(=O)NCc2ccccc2OC)c2ccco2)cc1 (stereo not given),-22.8,
Cc1ccc(NC(=O)Cn2cnc3c(OCc4ccccc4)ncnc32)cc1C,-10.5,
CC(=O)Nc1ccc(NC(=O)CS(=O)(=O)c2cn(CC(=O)N3CCCCC3)c3ccccc23)cc1,-10.5,
Cc1ccc(S(=O)(=O)N(CCCN(C)C)Cc2ccc3c(c2)OCO3)cc1,,16.4 µM (active)
COc1cc(NS(=O)(=O)c2ccccc2)ccc1-n1nc(C)cc1C,-9.7,
CCOC(=O)c1c(-c2ccccc2)oc2cc(Br)c(O)cc12,-23,
Cc1c(C(=O)N(C)C)sc2c1c(=O)n(-c1ccc(F)cc1)c(=O)n2CC(=O)N(C)c1ccccc1,-11.3,
CCC(C(=O)N1CCN(S(=O)(=O)c2sc(C(=O)O)c(C)c2C(=O)O)CC1)c1ccccc1 (stereo not given),-4.51,
COc1ccc(N2C(=O)CC(Sc3n[nH]c(-c4ccc(C)cc4)n3)C2=O)cc1 (stereo not given),,2.91 µM (active)
CCOC(=O)/C=C/C(=O)OCC(=O)NC(c1ccccc1)c1ccccc1,,5.8 µM (active)
COc1ccc(C(=O)CSc2c(C(C)C)cnc3c2c(=O)n(C)c(=O)n3C)cc1,,16.4 µM (active)
COc1cc2c(cc1O)C(SC)=NC(C)(C)C2,,25.9 µM (active)
CN(C)C(=O)Cn1c(=O)n(S(=O)(=O)c2ccccc2)c2ccccc21,33.8,
O=C(OC1CCCCC1=O)c1cccc(S(=O)(=O)NCc2ccccc2)c1 (stereo not given),-5.55,

Compound,"activity change, negative = growth inhibition [%]",Potency
N#C/C(C(=O)N1CCOCC1)=C1/SC(Cc2ccc(F)cc2)C(=O)N1c1ccccc1 (stereo not given),10.3,
Cc1ccc(C)c(S(=O)(=O)N2CCCOC2CNC(=O)C(=O)NC2CCCCC2)c1 (stereo not given),5.54,
Cc1cccc(NC(=O)C(C)SCc2ccccc2)c1 (stereo not given),-16.9,
COCCCNC(=O)CNC(=O)c1nn(-c2ccc(OC)cc2)c(=O)c2ccccc12,17.6,
COc1ccc(CN2CN(C3CCCC3)CSC2=S)cc1,,5.17 µM (active)
O=C(O)c1ccc2c(c1)C(=O)N(c1ccc(/C=C/C(=O)c3ccccc3)cc1)C2=O,11.4,
Cc1ccc(-c2cc(C(=O)NC3CCN(Cc4ccccc4)CC3)c3ccccc3n2)cc1,,14.6 µM (active)
Cc1cc2c(cc1S(=O)(=O)NCc1ccc(Cl)cc1)OCC(=O)N2,-4.04,
Cc1ccc(C(O)P(=O)(OC(C)C)c2ccc(N(C)C)cc2)cc1 (stereo not given),11.2,
O=C(NCC1CCCO1)c1cc(-c2ccccc2)nc2ccccc12 (stereo not given),-17,
O=C(CCCCn1c(=O)c2ccccc2n(CC(=O)Nc2cccc(C(F)(F)F)c2)c1=O)NCc1ccc2c(c1)OCO2,,18.4 µM (active)
CC(C)(C)C(=O)CSc1ccc(S(=O)(=O)N2CCCC2)cn1,-29.4,
COc1ccccc1NC(=O)C1=C(C)Nc2nc3ccccc3n2C1c1cccs1 (stereo not given),,4.11 µM (active)
Nc1ccc2c(c1)C(=Cc1cccnc1)c1ccccc1-2,-6.16,
O=C(Nc1ccc(F)cc1)c1cc2c(s1)CCCC2,-27.3,
CC(C)Oc1ccc(C(=O)NCC(=O)Nc2ccc3c(c2)CCC3)cc1,-21.7,
CC(=O)c1cccc(NC(=O)CSc2nc3c(c(=O)[nH]2)CCC3)c1,-22,
O=C(COC(=O)C12CC3CC(CC(O)(C3)C1)C2)NC12CC3CC(CC(C3)C1)C2,-0.57,
O=C(COC(=O)c1ncc(Cl)c(Cl)c1Cl)NCc1cccs1,-5.21,
COc1ccc(C2=NN(C(=O)c3ccccc3C(=O)O)C(c3ccccc3O)C2)cc1 (stereo not given),17,
O=c1c2ccccc2ncn1/N=C/c1ccccc1,-6.74,
COc1ccc(C(=O)NC2CC2)cc1OC1CCN(Cc2cnn(C)c2)CC1,-4.23,

Compound,"activity change, negative = growth inhibition [%]",Potency
CC(=O)Nc1ccc(-c2csc(NC=C3C(=O)OC(C)(C)OC3=O)n2)cc1,-8.37,
CC1(C)CC(=O)c2cc(C(=O)NCc3ccccc3)c(=O)[nH]c2C1,-12.3,
Cc1cnc(NC(=O)CSc2c(Cl)cccc2Cl)s1,,14.6 µM (active)
COc1ccc(C#Cc2c(-c3ccc(OC)cc3)oc3ccc(-c4ccc5c(c4)OCO5)cc23)cc1,-1.98,
Cc1ccc(CSCCNC(=O)CN(c2ccc(F)cc2)S(C)(=O)=O)cc1,-6.25,
CC(C)(C)NC(=O)CN1CCC(NC(=O)C23CC4CC(CC(C4)C2)C3)CC1,-2.69,
Cc1c(C(=O)N2CCOCC2)[nH]c2ccc(OCc3ccccc3)cc12,-21.9,
COc1cccc(CCNC(=O)COc2cccc3c2OC(C)(C)C3)c1,-28.3,
CCc1ccc2ncc3c(-c4ccc(C)cc4)nn(CC(=O)NCc4ccccc4)c3c2c1,-20.3,
CCN1CCN(CC(=O)Nc2sc3c(c2C#N)CCC3)CC1,-19.1,
Cc1cc(C(=O)NNC(=S)NC(C)c2ccccc2)cs1 (stereo not given),,23.1 µM (active)
O=C(c1ccc(Cl)c(Cl)c1)N1CCCC1,3.77,
NC(=O)C1CCN(C(=O)COc2ccc3c4c(c(=O)oc3c2)CCC4)CC1,2.93,
CCCCN(C=O)c1c(CC)nc2c(OCc3ccccc3C(=O)OC)cccn12,,13 µM (active)
Cc1ccc(CN2CCN(Cc3cccc(C)n3)CC2CCO)cc1 (stereo not given),21.1,
Cc1ccc(CNC(=O)c2ccc(CS(=O)Cc3cccc(Cl)c3)o2)cc1 (stereo not given),-23.5,
CCN1C(=O)[C@H]2[C@@H](c3ccc(C)cc3)N3C(=O)N(c4cccc(Br)c4)C(=O)[C@@]3(CC)[C@H]2C1=O,-17.6,
O=C(COC(=O)c1ccncc1)c1ccccc1,-3.52,
OCC1(Cc2ccccc2C(F)(F)F)CCN(Cc2ccncc2)CC1,-29.8,
COc1ccc(S(=O)(=O)NCC(=O)NCc2cc(=O)n(C)c(=O)n2C)cc1F,2.06,
NC(=O)COC(=O)c1ccc2c(c1)C(=O)N(Cc1ccco1)C2=O,-16.2,
